This passage reports growth results from PubChem BioAssay (NCI).

The structures appear in SMILES notation. This is part of a sample that, as a whole, favours compounds with a hit. Of some 83,000 tested, about 20% had one in any assay.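 Compound tested at a single concentration for 48 hours in 96-well plates; a percent growth value below 10 was scored as active.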 A number with no mark means an inactive call. Active and inactive are the calls of the source.

For the experiment, the system named is MDA-MB-468 breast. The experiment in a line: NCI-60 one-dose screen, 48 h (100 = growth as untreated, 0 = no growth, -100 = all killed). Conditions: 10 µM unless noted.
For `CN(Cc1cc(Cl)cc(Cl)c1O)Cc1cc(Cl)cc(Cl)c1O`, the growth is 36.5%.

Turning to `C=C(CNCCc1ccc(O)cc1)[C@@H]1CC[C@]2(CO)CC[C@]3(C)[C@H](CC[C@@H]4[C@@]5(C)CCC(=O)C(C)(C)[C@@H]5CC[C@]43C)[C@@H]12`, the growth is 8.97% (active).

As for `O=C1/C(=C/c2cccc(F)c2)Cc2ccccc21`, the growth was 107%.

Regarding `CCN=c1sc2c(n1NC(=O)c1cc3ccc1CCc1ccc(cc1)CC3)C(=O)c1ccccc1C2=O`, the growth is -33.7% (active).

For `Cc1c(O)nc(N)[nH]c1=O`, the growth is 105%.

Turning to `Cc1c2cnccc2c(C)c2c1c1cc(C(=O)O)ccc1n2C`, the growth is -7.86% (active).

Take `FC(F)(F)c1ccc(-c2cnc(-n3cc(COCCN4CCCCC4)nn3)nc2NC2CCCCCC2)cc1`: the growth is 16.1%.

Regarding `Cc1cc(C)c2c(c1)N1OC(C2)C[C@H]1/C=C/c1ccccc1` (stereo partly drawn), the growth was 92.4%.

`COc1nc2ccc(C)cc2cc1-c1nc2c(cnn2-c2ccccc2)c(=O)[nH]1`: the growth is 69.4%.

With `Cc1c([N+](=O)[O-])cc(C(C)(C)C)cc1[N+](=O)[O-]`, the growth is 90.6%.

For the compound `COc1ccc([C@H]2[C@H](O)C(=O)N2c2cc(OC)c(OC)c(OC)c2)cc1`, the growth was 8.33% (active).

On to `CCN(CC)CCCC(C)Nc1ccnc2c(OC)cccc12` (stereo not drawn), for which the growth is 117%.

Regarding `Cc1c2oc3c(C)ccc(C(=O)OC(C)C4NC(=O)C(C(C)C)N(C)C(=O)CN(C)C(=O)C5CCCN5C(=O)C(C(C)C)NC4=O)c3nc-2c(C(=O)OC(C)C2NC(=O)C(C(C)C)N(C)C(=O)CN(C)C(=O)C3CCCN3C(=O)C(C(C)C)NC2=O)c(N)c1=O` (stereo not drawn), the growth was -68.7% (active).
